Results from PubChem BioAssay (EPA / NIEHS).
Activity calls are given as the source filed them. How the source made its calls: active means hit-call score of the fitted dose curve at least 0.9, where 1 is the maximum; inactive means score below 0.9.

Experiment: ATG_CMV_CIS: Attagene CIS-FACTORIAL HepG2 Assay for human CMV (Internal Marker) (AID 2282928);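 further: endpoint acts as a background internal control marker rather than a target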
Details: HepG2 CMV promoter reporter, transcription factor profiling; actives raise or lower the signal
Description: ATG_CIS is a cell-based, multiplexed-readout assay that uses HepG2, a human liver cell line, with measurements taken at 24 hours after chemical dosing in a 24-well plate.ATG_CMV_CIS is one of 52 assay component(s) measured or calculated from the ATG_CIS assay. It is designed to make measurements of mRNA induction, a form of inducible reporter, as detected with fluorescence intensity signals by Reverse transcription polymerase chain reaction (RT-PCR) and Capillary electrophoresis technology.Data from the assay component ATG_CMV_CIS was analyzed into 1 assay endpoint. This assay endpoint, ATG_CMV_CIS, was analyzed with bidirectional fitting relative to DMSO as the negative control and baseline of activity. Using a type of inducible reporter, measures of mRNA for gain or loss-of-signal activity can be used to understand the background control at the transcription factor-level as they relate to the gene . Furthermore, this assay endpoint can be referred to as a secondary readout, because this assay has produced multiple assay endpoints where this one serves a background control function. To generalize the intended target to other relatable targets, this assay endpoint is annotated to the background measurement intended target family, where the subfamily is internal marker.
Human liver HepG2 cells are transiently transfected with multiple reporter transcription units (MRTUs) in 6-well plates using FuGene 6 reagent (Roche; 3 ml FuGene/1 mg DNA). The MRTU constructs are regulated by a cis-regulating element (promoter). […] A major difference between the CIS and TRANS system is that in CIS activities of endogenous TFs are measured, whereas the TRANS assay evaluates changes in activities of exogenous, chimeric NR-Gal4 proteins. […] At the end of 24 hour incubation, total RNA was isolated using TriZol reagent (Invitrogen). The isolated RNA is then reverse-transcribed using oligo(dT) primer and Mo-MLV reverse transcriptase (Invitrogen) with DNAse I (Ambion) treatment for 30 min. The one-tenth of the produced cDNA was amplified by PCR using Taq DNA polymerase (Invitrogen) and two reporter sequence-specific primers. The PCR products were fluorescently labeled by primer extension with 6-arboxyfluorescein (6-FAM) 5'-labeled reporter sequence-specific primer (2 min at 95 C, 20 s at 68 C and 10 min at 72 C) and these products were digested with 5U of HpaI (New England Biolabs) for 2h at 37 C. The fragments were purified using Qiaquick PCR columns (Qiagen), analyzed on an ABI 3130xL genetic analyzer (Applied Biosystems) with peak positions identified by using a set of X-rhodamine (ROX)-labeled MapMarker1000 molecular weight standards (BioVentures). The raw capillary electrophoresis data was processed using Attagraph software (Attagene).

SMILES | AC50 | outcome
CCCCCCCCCCCC(C)=O | 124 µM (active) | –
CCCCOCC(C)O (stereo not given) | – | inactive
N#CC1(N)CCCCC1 | – | inactive
CN(C)Cc1cc(CN(C)C)c(O)c(CN(C)C)c1 | – | inactive
CCCCCCO | – | inactive
CC(=O)OC1CCCCC1C(C)(C)C (stereo not given) | – | inactive
Clc1cc(Cl)c(Cl)c(Cl)c1Cl | 50.7 µM (active) | –
C=CCCCCCCCCOC(C)=O | – | inactive
N=C1C=CC(=C(c2ccc(N)cc2)c2ccc(N)cc2)C=C1 | 33.4 µM (active) | –
Clc1cccnc1 | – | inactive
Nc1ccnc(=O)[nH]1 | – | inactive
C=Cc1ccc(OC(C)=O)cc1 | 13.1 µM (active) | –
CC1C(C)(C)C2=C(C(=O)CCC2)C1(C)C (stereo not given) | – | inactive
CC(=O)CCC=C(C)C | – | inactive
C=CC(C)(O)CC/C=C(\C)CC (stereo not given) | – | inactive
Cc1ccc([N+](=O)[O-])cc1N | – | inactive
CCCCc1ccc(Cl)cc1 | – | inactive
C=C[C@@]1(C)CC(=O)[C@]2(O)[C@@]3(C)[C@@H](O)CCC(C)(C)[C@@H]3[C@H](O)[C@H](OC(C)=O)[C@@]2(C)O1 | 0.476 µM (active) | –
CC(=O)OC/C=C(/C)CCC=C(C)C | – | inactive
COc1cc(C)ccc1O | – | inactive

SMILES | AC50 | outcome
CCCCCCCCC(CO)CCCCCC (stereo not given) | 8.41 µM (active) | –
CCC(C)c1ccccc1 (stereo not given) | – | inactive
Cn1cccc1 | – | inactive
O=C1CCCN1C1CCCCC1 | – | inactive
O=C(OCc1ccccc1)c1ccc(O)cc1 | – | inactive
CCCCNS(=O)(=O)c1ccc(C)cc1 | – | inactive
CC(=O)OCc1ccccc1 | – | inactive
CCCCOCCOCCOC(C)=O | – | inactive
CC=C(C)C(C)=O | – | inactive
CCCCCCCCCCCCc1ccc(O)cc1 | – | inactive
C=C(C)C(=O)OCCOC(=O)C(=C)C | – | inactive
CC(=O)OC1CCCCC1 | – | inactive
CC(C)CCOCc1ccccc1 | – | inactive
CC(C)c1cccc(C(C)C)c1N | – | inactive
[Cl][Sc]([Cl])[Cl] | – | inactive
CC=C(C)C=CC=C(C)C | – | inactive
CCCCCCCOC(=O)c1ccc(O)cc1 | – | inactive
CC(=O)OC(C)c1ccccc1 (stereo not given) | – | inactive
COC(=O)c1ccc(C(=O)OC)c(C(=O)OC)c1 | – | inactive
CC(C)CCCCCOC(=O)CS | – | inactive
